Measured values: PubChem BioAssay AID1159580 (chemical genetic matrix, 2015)
Values joined by “and” are separate entries in the source; they are usually repeats but may differ in a detail not shown here. Equal values may be shown once. Out of some 5,500 compounds screened, about 2,000 (36%) were called active. About 18% were inconclusive and are not listed. No stated cut-off is given here; in the data, active means normalized growth mostly below about 0.91 (no sharp cut-off); inconclusive means no clear call, values can overlap the other calls; inactive means mostly above about 0.92. This is one part of the list.

Test: chemical genetic growth profiling, strain panel (AID 1159580);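 further: tested at 20 µM; growth read once vehicle control cultures reached saturation at 30 °C; 1 = growth at the plate median or of vehicle wells; lower values mean less growth of the strain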
Conditions: S. cerevisiae deletion strains, growth OD

Measured: normalized growth

O=C1C=C(O)c2ccccc2C1=O
active: locus YAL021C, strain ccr4, active compounds read low 0.905 | locus YDR137W, strain rgp1, active compounds read low 0.683 | locus YDR159W, strain sac3, active compounds read low 0.802 | locus YDR334W, strain swr1, active compounds read low 0.884 | locus YFR010W, strain ubp6, active compounds read low 0.896 | locus YHR079C, strain IRE1, active compounds read low 0.774 | locus YJL164C, strain tpk1, active compounds read low 0.913
inactive: locus YAL013W, strain DEP1, active compounds read low 0.969 | locus YAL026C, strain drs2, active compounds read low 0.938 | locus YAL030W, strain snc1, active compounds read low 0.959 | locus YBL061C, strain skt5, active compounds read low 0.956 | locus YBR009C, strain hhf1, active compounds read low 0.948 | locus YBR021W, strain FUR4, active compounds read low 1.05 | locus YBR023C, strain chs3, active compounds read low 0.95 | locus YBR171W, strain sec66, active compounds read low 0.952 | locus YBR229C, strain ROT2, active compounds read low 0.979 | locus YBR231C, strain swc5, active compounds read low 0.932 | locus YBR279W, strain paf1, active compounds read low 0.953 | locus YCL011C, strain gbp2, active compounds read low 0.925 | locus YCL016C, strain dcc1, active compounds read low 0.95 | locus YCL029C, strain bik1, active compounds read low 0.971 | locus YCL061C, strain MRC1, active compounds read low 0.93 | locus YCL069W, strain vba3, active compounds read low 0.963 | locus YCR088W, strain abp1, active compounds read low 0.934 | locus YDL005C, strain med2, active compounds read low 0.947 | locus YDL035C, strain GPR1, active compounds read low 1.01 | locus YDL040C, strain nat1, active compounds read low 0.966 | locus YDL074C, strain BRE1, active compounds read low 1.03 | locus YDL101C, strain DUN1, active compounds read low 0.971 | locus YDL134C, strain PPH21, active compounds read low 0.968 | locus YDL185W, strain tfp1, active compounds read low 0.907 | locus YDL192W, strain arf1, active compounds read low 0.958 | locus YDR001C, strain nth1, active compounds read low 0.944 | locus YDR069C, strain doa4, active compounds read low 0.912 | locus YDR101C, strain arx1, active compounds read low 0.978 | locus YDR150W, strain NUM1, active compounds read low 0.972 | locus YDR162C, strain NBP2, active compounds read low 0.882 | locus YDR195W, strain ref2 0.995 | locus YDR297W, strain sur2, active compounds read low 0.931 | locus YDR318W, strain mcm21, active compounds read low 0.928 | locus YDR335W, strain msn5, active compounds read low 0.94 | locus YDR388W, active compounds read low 0.966 | locus YDR392W, strain spt3, active compounds read low 0.796 | locus YDR502C, strain sam2, active compounds read low 0.941 | locus YEL003W, strain gim4, active compounds read low 0.925 | locus YEL037C, strain rad23, active compounds read low 0.944 | locus YEL061C, strain CIN8 (second series), active compounds read low 0.948 | locus YEL061C, strain CIN8, active compounds read low 0.966 | locus YER015W, strain faa2, active compounds read low 0.94 | locus YER016W, strain bim1, active compounds read low 0.957 | locus YER110C, active compounds read low 0.955 | locus YER111C, strain swi4, active compounds read low 0.965 | locus YER155C, strain BEM2 (second series), active compounds read low 0.954 | locus YER155C, strain BEM2, active compounds read low 0.957 | locus YER167W, strain BCK2, active compounds read low 0.98 | locus YGL078C, strain dbp3, active compounds read low 1.01 | locus YGL086W, strain mad1, active compounds read low 0.976 | locus YGL167C, strain pmr1, active compounds read low 0.948 | locus YGL173C, strain kem1, active compounds read low 0.942 | locus YGL227W, strain vid30, active compounds read low 0.977 | locus YGL240W, strain doc1, active compounds read low 0.89 | locus YGL248W, strain PDE1, active compounds read low 0.966 | locus YGL253W, strain hxk2, active compounds read low 0.924 | locus YGR078C, strain PAC10, active compounds read low 0.963 | locus YGR135W, strain pre9, active compounds read low 0.973 | locus YGR252W, strain gcn5, active compounds read low 1.03 | locus YHR013C, strain ard1, active compounds read low 0.963 | locus YHR027C, strain rpn1, active compounds read low 0.935 | locus YHR030C, strain SLT2, active compounds read low 0.963 and 0.867 | locus YHR079C, strain IRE1 (second series), active compounds read low 0.981 | locus YHR094C, strain hxt1, active compounds read low 1 | locus YHR129C, strain ARP1, active compounds read low 0.988 | locus YHR142W, strain chs7, active compounds read low 0.93 | locus YHR200W, strain rpn10, active compounds read low 0.962 | locus YIL066C, strain RNR3, active compounds read low 0.972 | locus YIL073C, strain SPO22, active compounds read low 0.992 | locus YIL125W, strain kgd1, active compounds read low 0.962 | locus YIR030C, strain dcg1, active compounds read low 0.972 | locus YJL092W, strain hpr5, active compounds read low 0.934 | locus YJL095W, strain BCK1 (second series), active compounds read low 0.931 | locus YJL095W, strain BCK1, active compounds read low 0.949 and 0.923 | locus YJL115W, strain asf1, active compounds read low 0.938 | locus YJL129C, strain trk1, active compounds read low 0.967 | locus YJL134W, strain LCB3, active compounds read low 0.967 | locus YJL154C, strain vps35, active compounds read low 0.933 | locus YJL166W, strain qcr8, active compounds read low 0.92 | locus YJL168C, strain set2, active compounds read low 0.955 | locus YJL187C, strain SWE1 (second series), active compounds read low 0.957 | locus YJL187C, strain SWE1, active compounds read low 0.946
